We go through 19 molecules from PubChem BioAssay (NCATS).

“And” between values parts separate entries of the source, which are not always exact repeats. Equal entries are not always repeated. Inconclusive results are not listed. The source made the active and inactive calls. Unless noted, the call rests on the fitted dose curve; in most records, active means well fitted activation curve with a large enough effect; inconclusive means small, poorly fitted or top-dose-only effect; inactive means flat fitted curve, though single readings scatter.

Tumor necrosis factor (Homo sapiens), sequence (P01375 whole entry, looked up): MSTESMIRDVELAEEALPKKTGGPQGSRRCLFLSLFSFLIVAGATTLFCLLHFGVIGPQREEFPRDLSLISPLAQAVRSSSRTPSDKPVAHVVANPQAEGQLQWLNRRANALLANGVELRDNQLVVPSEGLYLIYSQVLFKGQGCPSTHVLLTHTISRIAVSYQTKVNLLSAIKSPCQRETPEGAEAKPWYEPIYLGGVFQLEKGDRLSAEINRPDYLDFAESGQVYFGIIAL

System in one test: not listed separately
In words: qHTS assay for small molecule activators of the p53 signaling pathway (AID 651743; active means well fitted activation curve with a large enough effect in the signal ratio, not every such curve was filed as active; the % refers to the signal ratio; further: potency means the concentration at half of the fitted maximal effect; on activation: % of control where 0% means no effect). Conditions: HCT-116 p53RE-bla, beta-lactamase FRET ratio, 16 h; activation: stronger effect = higher value. An outline of the steps: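 Following 16 hours of compound exposure at 37 C, HCT-116 cells bearing the p53RE-bla reporter were loaded with LiveBLAzer B/G FRET substrate for 2 hours at room temperature and fluorescence intensity was recorded.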
For the molecule `CN(C)c1ccc(C2(c3ccc(N(C)C)cc3)OC(=O)c3cc(N(C)C)ccc32)cc1`, the Potency is 50.1 µM (active).

In the case of `CO[C@H]1/C=C/O[C@@]2(C)Oc3c(C)c(O)c4c(O)c(c5c(c4c3C2=O)NC2(CCN(CC(C)C)CC2)N=5)=NC(=O)/C(C)=C\C=C\[C@H](C)[C@H](O)[C@@H](C)[C@@H](O)[C@@H](C)[C@H](OC(C)=O)[C@@H]1C`, the activation is -4.17% (inactive).

`CC(=O)Nc1ccc(C(=O)CCl)cc1`: the Potency is 31.6 µM (active).

For `O=C=Nc1ccc(Cc2ccc(N=C=O)cc2)cc1`, the activation was 6.25% (inactive) and 1.32% (inactive).

For `CNc1ccc(O)cc1`, the activation is -13.4% (inactive).

In the case of `C=CC(=O)OCCOCCOC(=O)C=C`, the activation is 2.89% (inactive).

On to `C=C(C)c1ccccc1`, for which the activation is -1.34% (inactive).

Turning to `O=C1OC(O)C(C(Cl)Cl)=C1Cl` (stereo not drawn), the activation was -1.76% (inactive).

As to `Cc1ccc(S(=O)(=O)Oc2ccc(N=Nc3ccc(-c4ccc(N=Nc5c(O)ccc6cc(S(=O)(=O)O)cc(S(=O)(=O)O)c56)c(C)c4)cc3C)cc2)cc1`, the activation was 1.02% (inactive).

System in a further test: not listed separately
In words: qHTS assay for small molecule activators of the nuclear factor-kappa B (NF-kB) signaling pathway (AID 651749; active means well fitted activation curve with a large enough effect in the signal ratio; the % refers to the signal ratio; further: % of control where 0% means no effect). The following applies: NF-kB-bla ME-180 cells, beta-lactamase FRET ratio, 16 h; stronger effect = higher value. An outline of the steps:
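In this qHTS format, compounds acting as activators increase NF-kB-driven beta-lactamase in ME-180 cells, measured as disrupted FRET after 16 hr exposure at 37C and 5% CO2.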
Background: In qHTS, concentration-response curves come from the screen itself.
As to `ClC1=C(Cl)C(Cl)(Cl)C(Cl)=C1Cl`, the activation is -0.183% (inactive) and -0.468% (inactive).

With `CC(=O)Nc1ccc(C(=O)CCl)cc1`, the activation was -3.62% (inactive).

As for `O=C=Nc1ccc(Cc2ccc(N=C=O)cc2)cc1`, the activation is 0.0924% (inactive).

Regarding `CNc1ccc(O)cc1`, the activation is -0.994% (inactive).

As to `Oc1ccc2cc(SSc3ccc4cc(O)ccc4c3)ccc2c1`, the activation was 0.682% (inactive).

In the case of `C/C=C1\C(=O)C[C@H]2[C@@H]3CCC4=CC(=O)CC[C@]4(C)[C@H]3CC[C@]12C`, the activation is -4.79% (inactive).

For `C=C(C)c1ccccc1`, the activation is 1.11% (inactive).

As for `O=C1OC(O)C(C(Cl)Cl)=C1Cl` (stereo not drawn), the activation was -0.496% (inactive).

For the molecule `Cc1ccc(S(=O)(=O)Oc2ccc(N=Nc3ccc(-c4ccc(N=Nc5c(O)ccc6cc(S(=O)(=O)O)cc(S(=O)(=O)O)c56)c(C)c4)cc3C)cc2)cc1`, the activation is -0.0057% (inactive).

The target in another test is Tumor necrosis factor (Homo sapiens) (UniProt P01375). In words: qHTS assay to identify small molecules that stimulate Tumor Necrosis Factor-alpha (TNF-alpha) secretion (AID 651757; active means well fitted curve in the direction sought with a large enough effect in the signal ratio; the % refers to the signal ratio; further: 0% is about no effect). The following applies: Human cells, HTRF 665/615 ratio; series mostly up to 92.2 µM; activation (TNF-alpha secretion): at the top concentration. An outline of the steps:
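Secreted TNF-alpha quantified by TR-FRET sandwich of two labeled anti-TNF-alpha antibodies, incubated 3 hr at room temperature. Preceded by 17 hr, 37 C compound treatment of THP-1 cells at 3000 cells/well.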
As to `c1cc(OCC2CO2)cc(OCC2CO2)c1` (stereo not drawn), the “activation (TNF-alpha secretion)” value is 1.76% (inactive).

Turning to `O=C(OCC(COC(=O)c1ccccc1)(COC(=O)c1ccccc1)COC(=O)c1ccccc1)c1ccccc1`, the “activation (TNF-alpha secretion)” value is -0.146% (inactive).

In the case of `ClC1=C(Cl)C(Cl)(Cl)C(Cl)=C1Cl`, the “activation (TNF-alpha secretion)” value is 0.239% (inactive).

On to `CC/C(=C(\c1ccccc1)c1ccc(OCCN(C)C)cc1)c1ccc(O)cc1`, for which the “activation (TNF-alpha secretion)” value is 0.0829% (inactive).

Turning to `O=C=Nc1ccc(Cc2ccc(N=C=O)cc2)cc1`, the “activation (TNF-alpha secretion)” value is -0.324% (inactive).

As for `Cc1cc(O)c(C(C)(C)C)cc1Sc1cc(C(C)(C)C)c(O)cc1C`, the “activation (TNF-alpha secretion)” value is 0% (inactive).

On to `C=CC(=O)OCCOCCOC(=O)C=C`, for which the “activation (TNF-alpha secretion)” value was 0.511% (inactive).

Regarding `Oc1ccc2cc(SSc3ccc4cc(O)ccc4c3)ccc2c1`, the “activation (TNF-alpha secretion)” value is 2.58% (inactive).

Regarding `C/C=C1\C(=O)C[C@H]2[C@@H]3CCC4=CC(=O)CC[C@]4(C)[C@H]3CC[C@]12C`, the “activation (TNF-alpha secretion)” value was 0.68% (inactive).

With `C=C(C)c1ccccc1`, the “activation (TNF-alpha secretion)” value is -0.356% (inactive).

System in another test: not listed separately
The experiment in a line: qHTS assay to identify small molecules that stimulate interleukin-8 (IL-8) secretion (AID 651758; active means well fitted activation curve with a large enough effect in the signal ratio; the % refers to the signal ratio; further: 0% is about no effect). The following applies: HTRF ratio (665/615); series mostly up to 92.2 µM; activation: at the top concentration. An outline of the steps:
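Compounds are added to THP-1 cells (2000 per well) and left 16 hrs at 37 C. A labeled anti-IL-8 antibody pair is then added, and IL-8 secretion is measured by time-resolved FRET after 1-3 hrs at room temperature.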
Regarding `O=C(OCC(COC(=O)c1ccccc1)(COC(=O)c1ccccc1)COC(=O)c1ccccc1)c1ccccc1`, the “activation” value is -1.3% (inactive).

For the molecule `O=C=Nc1ccc(Cc2ccc(N=C=O)cc2)cc1`, the “activation” value was 6.7% (inactive).

`O=C1OC2(c3cc(Br)c(O)c(Br)c3Oc3c2cc(Br)c(O)c3Br)c2c(Cl)c(Cl)c(Cl)c(Cl)c21`: the “activation” value was 10.6% (inactive).

As to `C=C(C)c1ccccc1`, the “activation” value is 11% (inactive).

System in a further test: not listed separately
The experiment in a line: qHTS assay for environmental chemicals that activate the Aryl hydrocarbon Receptor (AhR) signaling pathway (AID 651777). Further: nearly all actives have a fitted effect of over 15% in size. Further: potency means the concentration at half of the fitted maximal effect. On activation: % of control where 0% means no effect. The following applies: 1A2-DRE human hepatoma cells, luciferase, 24 h; activation: stronger effect = higher value. An outline of the steps:
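Human hepatoma 1A2-DRE cells, stably carrying a dioxin response element and CYP1A2 promoter driving luciferase, were exposed to compounds for 24 hr at 37 C and 5% CO2. Luciferase signal was then read after 30 min One-Glo at room temperature.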
Take `c1cc(OCC2CO2)cc(OCC2CO2)c1` (stereo not drawn): the activation is 4% (inactive) and -2.73% (inactive).

For the molecule `CN(C)c1ccc(C2(c3ccc(N(C)C)cc3)OC(=O)c3cc(N(C)C)ccc32)cc1`, the activation was -0.148% (inactive).

Turning to `CO[C@H]1/C=C/O[C@@]2(C)Oc3c(C)c(O)c4c(O)c(c5c(c4c3C2=O)NC2(CCN(CC(C)C)CC2)N=5)=NC(=O)/C(C)=C\C=C\[C@H](C)[C@H](O)[C@@H](C)[C@@H](O)[C@@H](C)[C@H](OC(C)=O)[C@@H]1C`, the activation was -1.73% (inactive).

Regarding `O=C(OCC(COC(=O)c1ccccc1)(COC(=O)c1ccccc1)COC(=O)c1ccccc1)c1ccccc1`, the activation was -0.471% (inactive).

As to `ClC1=C(Cl)C(Cl)(Cl)C(Cl)=C1Cl`, the activation is 0.158% (inactive) and 0.426% (inactive).

Consider `CC(=O)Nc1ccc(C(=O)CCl)cc1`, for which the activation is 3.94% (inactive).

Regarding `CC/C(=C(\c1ccccc1)c1ccc(OCCN(C)C)cc1)c1ccc(O)cc1`, the activation is -5.29% (inactive).

Consider `c1ccc2c(c1)-c1cccc3c1c-2cc1ccccc13`, for which the Potency was 7.08 µM (active).

As to `Cc1cc(O)c(C(C)(C)C)cc1Sc1cc(C(C)(C)C)c(O)cc1C`, the activation is -3.69% (inactive) and -11.4% (inactive).

Consider `CCC(C)Nc1ccc(NC(C)CC)cc1` (stereo not drawn), for which the activation is -3.51% (inactive).

Turning to `CNc1ccc(O)cc1`, the activation was 7.98% (inactive).

With `C=CC(=O)OCCOCCOC(=O)C=C`, the activation was 2.82% (inactive).

With `O=C1OC2(c3cc(Br)c(O)c(Br)c3Oc3c2cc(Br)c(O)c3Br)c2c(Cl)c(Cl)c(Cl)c(Cl)c21`, the activation is -2.87% (inactive).

With `C/C=C1\C(=O)C[C@H]2[C@@H]3CCC4=CC(=O)CC[C@]4(C)[C@H]3CC[C@]12C`, the activation is -0.115% (inactive).

In the case of `O=C1OC(O)C(C(Cl)Cl)=C1Cl` (stereo not drawn), the activation was -0.209% (inactive).

As for `Cc1ccc(S(=O)(=O)Oc2ccc(N=Nc3ccc(-c4ccc(N=Nc5c(O)ccc6cc(S(=O)(=O)O)cc(S(=O)(=O)O)c56)c(C)c4)cc3C)cc2)cc1`, the activation was -2.33% (inactive).
